# Experimental data: the supplement of paper PMC10849652
# About 8,800 targets were measured; listed, in parts, are those with a hit and a random draw of the rest. About 0.5% of all pairs of compound and target were hits. Unmarked numbers belong to inactive results.
# Tests used:
# Test in all cases: log2 fold change, soluble protein after heating vs DMSO (PISA); higher = thermal stabilisation; K562 lysate, 10 uM; active = over 0.2 and 3.5 SD of the protein, either way, in both replicates (recomputed)
# [1] = compound: NCC(=O)Nc1ccc(-n2nc(C(F)(F)F)cc2-c2ccc3c(ccc4ccccc43)c2)cc1
# In short: (§1)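 K562 pellets were dounce-homogenised in PBS pH 7.4 containing 1 mM MgCl2, and the crude extract, at 1 mg/mL protein, was exposed to 10 μM compound for 30 min. Aliquots were heated for 3 min across 48°C-58°C, pooled, brought to 0.5% NP-40 at 4°C and spun at 21,000xg for 90 min, with the supernatant taken as soluble protein. TMTpro 16plex LC-MS/MS with equalised channel sums quantified that protein. Values are log-two fold changes in thermal stability relative to solvent controls, taken from duplicates.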
# [2] = compound: O=C(CCCCCCC(=O)Nc1ccccc1)NO [vorinostat]
# In short: as §1
# [3] = compound: O=C(O)c1ccc2c(c1)nc(Nc1cccc(Cl)c1)c1ccncc12 [silmitasertib]
# In short: as §1
# [4] = compound: O=C1NC(=O)C(c2cnc3ccccn23)=C1c1cn2c3c(cc(F)cc13)CN(C(=O)N1CCCCC1)CC2
# In short: as §1
# [5] = compound: c1cn2cc(-c3ccc4cn[nH]c4c3)nc(Nc3ccc(N4CCOCC4)cc3)c2n1 [entospletinib]
# In short: as §1
# Chain of UniProt Q02252 (Q02252 whole entry, looked up): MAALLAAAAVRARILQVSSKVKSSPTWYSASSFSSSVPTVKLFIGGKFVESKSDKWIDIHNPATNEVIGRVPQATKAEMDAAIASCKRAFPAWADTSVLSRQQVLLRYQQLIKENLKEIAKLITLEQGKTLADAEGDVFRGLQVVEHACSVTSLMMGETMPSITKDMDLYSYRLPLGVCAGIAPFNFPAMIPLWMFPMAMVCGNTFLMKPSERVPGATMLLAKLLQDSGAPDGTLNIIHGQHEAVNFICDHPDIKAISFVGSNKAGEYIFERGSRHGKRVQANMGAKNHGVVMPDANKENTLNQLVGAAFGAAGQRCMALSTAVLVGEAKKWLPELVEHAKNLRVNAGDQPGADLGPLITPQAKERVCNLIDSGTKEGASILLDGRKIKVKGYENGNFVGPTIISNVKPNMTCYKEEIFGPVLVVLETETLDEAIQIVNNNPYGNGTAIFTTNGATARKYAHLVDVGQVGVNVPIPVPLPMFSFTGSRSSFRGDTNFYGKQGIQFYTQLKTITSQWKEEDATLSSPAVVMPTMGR
# Chain of UniProt Q92685 (Q92685 whole entry, looked up): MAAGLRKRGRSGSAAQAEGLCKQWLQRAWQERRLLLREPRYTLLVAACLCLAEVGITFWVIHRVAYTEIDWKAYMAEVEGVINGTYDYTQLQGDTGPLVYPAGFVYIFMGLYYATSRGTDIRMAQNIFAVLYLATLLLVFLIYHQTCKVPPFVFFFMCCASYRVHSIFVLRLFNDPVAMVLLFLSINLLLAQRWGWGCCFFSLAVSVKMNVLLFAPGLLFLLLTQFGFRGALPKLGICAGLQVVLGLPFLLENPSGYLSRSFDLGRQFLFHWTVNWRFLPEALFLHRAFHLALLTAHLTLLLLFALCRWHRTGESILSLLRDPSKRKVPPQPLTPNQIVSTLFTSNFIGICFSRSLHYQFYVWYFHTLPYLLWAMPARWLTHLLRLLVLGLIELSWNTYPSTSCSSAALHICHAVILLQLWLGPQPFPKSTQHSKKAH
# Chain of UniProt Q3SXY8 (Q3SXY8 whole entry, looked up): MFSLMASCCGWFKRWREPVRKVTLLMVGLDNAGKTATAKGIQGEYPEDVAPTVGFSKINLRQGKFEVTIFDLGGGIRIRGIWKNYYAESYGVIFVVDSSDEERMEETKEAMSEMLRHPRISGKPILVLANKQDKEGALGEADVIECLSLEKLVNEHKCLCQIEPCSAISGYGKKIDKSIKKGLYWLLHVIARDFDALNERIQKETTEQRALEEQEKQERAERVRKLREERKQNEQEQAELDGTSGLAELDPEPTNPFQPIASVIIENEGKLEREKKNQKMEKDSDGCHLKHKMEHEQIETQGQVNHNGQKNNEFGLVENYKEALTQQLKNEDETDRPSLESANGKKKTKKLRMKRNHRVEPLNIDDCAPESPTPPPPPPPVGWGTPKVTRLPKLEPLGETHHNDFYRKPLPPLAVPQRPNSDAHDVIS
# Chain of UniProt P42331 (P42331 whole entry, looked up): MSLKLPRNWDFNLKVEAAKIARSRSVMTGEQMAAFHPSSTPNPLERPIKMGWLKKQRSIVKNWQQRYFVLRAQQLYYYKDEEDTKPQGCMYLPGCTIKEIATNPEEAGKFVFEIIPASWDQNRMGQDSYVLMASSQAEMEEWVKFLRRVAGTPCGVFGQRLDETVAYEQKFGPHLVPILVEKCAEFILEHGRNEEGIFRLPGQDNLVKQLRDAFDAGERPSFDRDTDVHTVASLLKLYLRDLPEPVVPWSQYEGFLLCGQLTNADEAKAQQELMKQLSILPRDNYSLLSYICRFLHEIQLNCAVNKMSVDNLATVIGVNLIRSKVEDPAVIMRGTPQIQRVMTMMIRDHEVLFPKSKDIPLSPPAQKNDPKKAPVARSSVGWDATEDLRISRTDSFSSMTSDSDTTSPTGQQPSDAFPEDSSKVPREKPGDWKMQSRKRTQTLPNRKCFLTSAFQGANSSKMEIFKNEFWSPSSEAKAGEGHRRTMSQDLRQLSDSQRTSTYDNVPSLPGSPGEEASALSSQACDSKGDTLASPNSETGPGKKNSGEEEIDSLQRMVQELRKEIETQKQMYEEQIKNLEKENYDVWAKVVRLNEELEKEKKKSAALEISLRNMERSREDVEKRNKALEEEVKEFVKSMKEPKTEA
# Chain of UniProt P00352 (P00352 whole entry, looked up): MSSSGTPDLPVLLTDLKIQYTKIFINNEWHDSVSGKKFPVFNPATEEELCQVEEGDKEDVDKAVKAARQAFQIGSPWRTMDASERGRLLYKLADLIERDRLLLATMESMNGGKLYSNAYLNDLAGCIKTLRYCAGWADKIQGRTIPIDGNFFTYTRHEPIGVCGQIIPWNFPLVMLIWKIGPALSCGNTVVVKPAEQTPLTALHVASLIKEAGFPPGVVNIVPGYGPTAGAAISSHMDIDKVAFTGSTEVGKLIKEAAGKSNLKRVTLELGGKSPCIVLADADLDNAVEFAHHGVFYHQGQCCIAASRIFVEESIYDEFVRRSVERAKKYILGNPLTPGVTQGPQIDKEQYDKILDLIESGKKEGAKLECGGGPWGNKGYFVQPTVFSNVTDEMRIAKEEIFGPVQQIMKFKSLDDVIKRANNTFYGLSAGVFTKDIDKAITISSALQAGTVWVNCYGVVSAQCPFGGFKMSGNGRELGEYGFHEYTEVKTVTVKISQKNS
# Chain of UniProt P42684 (P42684 whole entry, looked up): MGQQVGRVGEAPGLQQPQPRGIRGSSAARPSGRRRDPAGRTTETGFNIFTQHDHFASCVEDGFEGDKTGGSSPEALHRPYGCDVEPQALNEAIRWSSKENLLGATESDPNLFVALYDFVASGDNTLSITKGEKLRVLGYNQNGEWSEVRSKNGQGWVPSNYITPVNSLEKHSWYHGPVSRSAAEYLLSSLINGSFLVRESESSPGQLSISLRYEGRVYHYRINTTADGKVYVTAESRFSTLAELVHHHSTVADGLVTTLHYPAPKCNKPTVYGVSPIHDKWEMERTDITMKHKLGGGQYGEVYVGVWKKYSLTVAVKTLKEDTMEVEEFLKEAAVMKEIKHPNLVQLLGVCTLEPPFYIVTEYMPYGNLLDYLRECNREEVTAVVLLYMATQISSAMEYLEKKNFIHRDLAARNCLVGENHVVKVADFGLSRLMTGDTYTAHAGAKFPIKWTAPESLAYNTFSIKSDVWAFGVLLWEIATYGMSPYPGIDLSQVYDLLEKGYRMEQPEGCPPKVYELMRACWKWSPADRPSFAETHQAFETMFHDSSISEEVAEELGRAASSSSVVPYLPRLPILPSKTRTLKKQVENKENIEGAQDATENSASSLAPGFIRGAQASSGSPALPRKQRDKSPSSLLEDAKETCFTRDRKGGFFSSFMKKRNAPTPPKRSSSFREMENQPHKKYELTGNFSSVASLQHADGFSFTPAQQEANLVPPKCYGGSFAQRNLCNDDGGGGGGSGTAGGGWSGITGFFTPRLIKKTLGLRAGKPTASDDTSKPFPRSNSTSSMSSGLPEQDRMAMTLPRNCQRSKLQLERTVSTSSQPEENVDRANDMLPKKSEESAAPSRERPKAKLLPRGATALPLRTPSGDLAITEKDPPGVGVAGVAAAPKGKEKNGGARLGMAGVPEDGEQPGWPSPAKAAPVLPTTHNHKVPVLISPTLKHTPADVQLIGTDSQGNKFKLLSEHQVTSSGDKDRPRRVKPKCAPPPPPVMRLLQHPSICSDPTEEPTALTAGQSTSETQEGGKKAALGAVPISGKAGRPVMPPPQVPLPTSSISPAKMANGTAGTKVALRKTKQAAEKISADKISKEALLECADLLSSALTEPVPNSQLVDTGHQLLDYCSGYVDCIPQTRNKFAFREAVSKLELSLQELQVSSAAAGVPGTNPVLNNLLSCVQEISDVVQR
# Chain of UniProt Q96NW4 (Q96NW4 whole entry, looked up): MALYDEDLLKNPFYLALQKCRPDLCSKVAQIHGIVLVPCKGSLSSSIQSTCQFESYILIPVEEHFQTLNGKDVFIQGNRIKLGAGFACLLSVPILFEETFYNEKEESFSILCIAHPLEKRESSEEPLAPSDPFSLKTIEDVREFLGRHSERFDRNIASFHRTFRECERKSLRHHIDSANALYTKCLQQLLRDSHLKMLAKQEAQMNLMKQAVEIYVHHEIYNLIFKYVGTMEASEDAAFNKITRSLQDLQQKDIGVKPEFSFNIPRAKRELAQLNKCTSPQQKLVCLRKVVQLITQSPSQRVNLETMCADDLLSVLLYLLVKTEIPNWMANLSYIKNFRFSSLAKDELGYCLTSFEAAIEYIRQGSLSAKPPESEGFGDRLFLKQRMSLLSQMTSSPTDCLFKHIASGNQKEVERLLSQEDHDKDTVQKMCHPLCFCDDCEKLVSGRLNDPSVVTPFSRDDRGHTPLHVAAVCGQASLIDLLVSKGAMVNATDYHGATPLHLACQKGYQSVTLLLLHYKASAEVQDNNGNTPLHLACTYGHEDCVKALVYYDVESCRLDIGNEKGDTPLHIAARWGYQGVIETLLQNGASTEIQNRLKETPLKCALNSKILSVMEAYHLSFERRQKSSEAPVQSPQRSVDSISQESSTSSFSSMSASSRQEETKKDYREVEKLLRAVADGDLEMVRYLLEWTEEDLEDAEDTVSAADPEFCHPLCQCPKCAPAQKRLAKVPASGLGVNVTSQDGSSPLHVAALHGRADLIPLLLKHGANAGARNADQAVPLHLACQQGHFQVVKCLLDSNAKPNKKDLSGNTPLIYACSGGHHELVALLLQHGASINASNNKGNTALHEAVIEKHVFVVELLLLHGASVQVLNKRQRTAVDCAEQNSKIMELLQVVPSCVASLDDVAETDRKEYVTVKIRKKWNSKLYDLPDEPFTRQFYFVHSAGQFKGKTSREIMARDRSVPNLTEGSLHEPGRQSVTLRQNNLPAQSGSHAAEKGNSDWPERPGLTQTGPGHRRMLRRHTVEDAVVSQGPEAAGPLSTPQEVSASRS
# Chain of UniProt P14621 (P14621 whole entry, looked up): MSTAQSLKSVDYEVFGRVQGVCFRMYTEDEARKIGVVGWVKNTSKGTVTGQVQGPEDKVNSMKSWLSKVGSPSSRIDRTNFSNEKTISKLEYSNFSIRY
Target,log2 fold change [1],log2 fold change [2],log2 fold change [3],log2 fold change [4],log2 fold change [5]
ABCD3 (UniProt P28288),-0.019,-0.164,0.113,-0.08,0.034
ALG3 (UniProt Q92685),-0.107,0.461 (active),0.285,-0.157,-0.01
ANKRD27 (UniProt Q96NW4),-0.066,-0.451 (active),-0.025,0.022,0.01
ABHD17B (UniProt Q5VST6),0.096,0.219,-0.021,0.032,0.2
ABCF2 isoform 2 (UniProt Q9UG63),0.103,-0.326 (active),0.054,0.016,-0.028
AK1 (UniProt P00568),0.005,0.075,0.001,-0.001,0.022
ACADM isoform 2 (UniProt P11310),-0.015,0.344 (active),-0.015,0.023,0.016
ALDH6A1 (UniProt Q02252),-0.041,-0.046,0.042,0.096,0.035
ARL13B (UniProt Q3SXY8),0.01,-0.186,-0.024,-0.064,–
ALG8 (UniProt Q9BVK2),-0.022,-0.05,0.063,-0.008,-0.007
ALDH1A1 (UniProt P00352),-0.038,0.116,-0.011,-0.018,0.02
AP3D1 isoform 2 (UniProt O14617),0.179,-0.738 (active),0.02,–,–
ANP32A (UniProt P39687),-0.005,0.08,0.063,-0.027,0.026
ADRM1 (UniProt Q16186),0.051,-0.231 (active),-0.027,-0.04,-0.002
ARHGAP25 isoform 4 (UniProt P42331),0.027,-0.377 (active),0.011,-0.038,0.009
AFF1 isoform 2 (UniProt P51825),0.019,-0.074,-0.046,-0.046,-0.064
AK2 (UniProt P54819),0.024,0.159,0.007,-0.005,0.012
ACTG1 (UniProt I3L4N8),-0.131,0.358,-0.043,0.082,0.098
ANKRD10 (UniProt Q9NXR5),0,-0.589 (active),0.037,-0.066,–
ACYP2 (UniProt P14621),0.066,0.147,-0.081,0.012,–
ABL2 (UniProt P42684),-0.093,-0.274,0.073,-0.055,-0.05
ALDH5A1 isoform 2 (UniProt P51649),-0.02,0.371 (active),-0.005,-0.057,0.003
ANXA5 (UniProt P08758),-0.008,0.056,0.021,-0.017,0.006
ABI1 isoform 9 (UniProt Q8IZP0),0.046,0.026,-0.025,0.03,0.018
ANXA13 isoform 2 (UniProt P27216),-0.084,0.004,0.024,0.02,–
ADAMTS5 (UniProt Q9UNA0),0.137,0.028,-0.065,0.062,-0.125
AGTPBP1 (UniProt Q9UPW5),0.125,-0.033,-0.012,0.11,0.035
ARMCX3 (UniProt Q9UH62),0.042,-0.279 (active),0.036,-0.024,0.047
